Source: PubChem (Sanford-Burnham Center for Chemical Genomics)
In the library only some 3% were active in any assay of this set; here they are far more common.
SENP8 block-1 – blocks human SENP8 cleavage of Nedd8 substrate; Q96LD8; inhibition, % at 20 µM; hit rate 0.64% among 360,000; recombinant SENP8, Nedd8 substrate fluorescence; in the data active means inhibition mostly above about 40%, no sharp cut-off; inactive means mostly below about 27%
PPC-1+TRAIL kill – kills PPC-1 cancer cells in the presence of TRAIL; hit rate 0.41% among 220,000; PPC-1 cells + TRAIL, ATPLite viability luminescence; cell killing (% activity), % at 4 µM or 5 µM;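 active means cell killing above 50% in the first pass at 4 µM, then a duplicate retest at 5 µM averaging 50% or more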;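 further: plate controls were cells with TRAIL plus DMSO for no effect and medium-only wells lacking cells for full effect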
SENP6 block – inhibitors of human SENP6 protease | Q9GZR1 | inhibition, % at 10 µM | hit rate 1.8% among 330,000 | Recombinant SENP6 catalytic domain, aminoluciferin luminescence;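 active means inhibition above about 50% at the single tested dose, limit read from the data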;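 further: plate controls were DMSO wells with enzyme for no effect and DMSO wells lacking enzyme for full effect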
Target sequence (Q9GZR1 628-1112 limits assumed): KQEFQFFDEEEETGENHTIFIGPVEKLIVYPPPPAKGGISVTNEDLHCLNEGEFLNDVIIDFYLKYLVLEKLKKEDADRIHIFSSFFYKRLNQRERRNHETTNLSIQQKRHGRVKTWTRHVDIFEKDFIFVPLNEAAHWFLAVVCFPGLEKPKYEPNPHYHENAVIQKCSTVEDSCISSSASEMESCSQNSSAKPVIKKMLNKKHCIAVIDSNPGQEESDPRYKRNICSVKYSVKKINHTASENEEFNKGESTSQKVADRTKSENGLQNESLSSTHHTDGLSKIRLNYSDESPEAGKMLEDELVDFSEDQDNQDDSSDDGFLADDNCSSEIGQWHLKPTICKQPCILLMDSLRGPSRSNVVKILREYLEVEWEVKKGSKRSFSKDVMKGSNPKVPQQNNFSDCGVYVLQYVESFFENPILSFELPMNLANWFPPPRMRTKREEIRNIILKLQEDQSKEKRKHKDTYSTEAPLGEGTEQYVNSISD
SENP7 inh – SENP7 protease inhibition. Q9BQF6. AID 434973. recombinant SENP7, Z-RLRGG-aminoluciferin luminescence, 40 min. hit rate 1.5% among 330,000. inhibition, % at 5 µM;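 active means inhibition above about 50% at the single test dose, limit read from the data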;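 further: plate controls were DMSO with enzyme for no effect and no enzyme buffer wells for full effect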
SENP8 block-2 – inhibitors of human SENP8 protease. Q96LD8. purified SENP8, Z-RLRGG-aminoluciferin cleavage, luminescence. AID 2540. inhibition, % at 10 µM. hit rate 1.2% among 330,000; in the data active means inhibition above about 50%
TRAIL sens C8 – caspase-8 TRAIL sensitization | AID 624354 | inhibition (viability loss, TRAIL sensitization), % at 10 µM | hit rate 1% among 360,000 | NB7+C8 cells + TRAIL, ATPlite viability luminescence;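 active means compounds causing at least 50% loss of cell viability in the single-dose screen, relative to plate controls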
SENP8 conf – confirmation of human SENP8 protease inhibitors. shares compounds with SENP7 inh. Recombinant SENP8, Z-RLRGG-aminoluciferin luminescence, 60 min. AID 488912. hit rate 40% among 6,200. inhibition, % at 12.5 µM;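 active means mean inhibition across replicates above about 50%, limit read from the data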
SENP6 conf – confirmation of human SENP6 protease inhibitors. inhibition, % at 12.5 µM. AID 488915. shares compounds with SENP7 inh. recombinant SENP6, Z-RLRGG-aminoluciferin luminescence. hit rate 58% among 6,200
SENP7 confirm – human SENP7 inhibition, confirmed; shares compounds with SENP7 inh; recombinant SENP7, Z-RLRGG-aminoluciferin luminescence, 40 min; inhibition, % at 12.5 µM; hit rate 69% among 6,200; AID 488917
Casp3 SENP sel – selectivity test for SENP inhibitors: human caspase-3 inhibition | shares compounds with SENP7 inh | purified caspase-3, Z-DEVD-aminoluciferin luminescence, 60 min | inhibition, % at 12.5 µM | hit rate 60% among 6,200 | AID 488918;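 active means mean inhibition above about 50%, limit read from the data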;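 further: plate controls were enzyme with DMSO for no effect and wells without caspase-3 for full effect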
Luc interf – interferes with luciferase luminescence in SENP counter-screen. shares compounds with SENP7 inh. Pre-incubated SENP8/Z-RLRGG-aminoluciferin, luciferase luminescence interference. inhibition, % at 12.5 µM. hit rate 39% among 6,200. AID 488919;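 active means mean inhibition above about 50% when retested at one dose, limit read from the data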;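 further: plate controls were DMSO wells with completed reaction for no effect and substrate without enzyme for full effect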
An asterisk follows results filed as active; x = no result shown.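 How the source made its calls, unless noted: active means mean inhibition above about 50% in the one-dose retest (limit read from the data); inactive means the rest.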

SMILES	SENP8 block-1	PPC-1+TRAIL kill	SENP6 block	SENP7 inh	SENP8 block-2	TRAIL sens C8	SENP8 conf	SENP6 conf	SENP7 confirm	Casp3 SENP sel	Luc interf
COc1ccc(C)c2sc(N(CCN(C)C)C(=O)/C=C/c3cccs3)nc12	-11	x	-13	12	-9	-2	x	x	x	x	x
O=[N+]([O-])c1cccc(/C=N\N=C2c3ccccc3-c3ccccc32)c1O	29	15	-8	-2	-1	-1	x	x	x	x	x
COc1ccc(/C=N/NC(=O)c2ccc[nH]2)cc1	6	x	79*	88*	77*	21	75*	74*	95*	92*	84*
O=C(NN=Cc1cccc(O)c1O)c1ccccc1	14	x	x	x	x	48	x	x	x	x	x
Cc1cccc(C)c1C(O)c1ncc(-c2cccc(C(F)(F)F)c2)[nH]1 (stereo not given)	4	x	x	x	x	-20	x	x	x	x	x
Cc1occc1C(=O)NNC(=O)CN1C(=O)NC(C)(c2ccccc2)C1=O (stereo not given)	-9	x	-8	11	-13	5	x	x	x	x	x
CCCn1c(N)c(C(=O)CSc2nncs2)c(=O)[nH]c1=O	6	x	-2	1	5	-9	x	x	x	x	x
O=C(Nc1ccc2c(c1)OCO2)c1ccc(Br)s1	12	34	74*	78*	60*	41	72*	67*	92*	65*	71*
Cc1oc(-c2ccccc2)nc1C(=O)OCC(=O)NC(C)c1ccccc1 (stereo not given)	-21	x	-13	-9	-13	4	x	x	x	x	x
CC1=NN(C(N)=S)C(=O)C1N=Nc1c(Br)cc(Br)cc1Br (stereo not given)	18	x	85*	0	74*	-14	1	82*	90*	51*	58*
N#Cc1c(NC(=O)CSc2ncn[nH]2)sc2c1CCCCC2	16	0	76*	33	68*	11	27	83*	89*	23	48
CC(C)=CCC/C(C)=C/COc1ccc2ccc(=O)oc2c1	-168	-2	-15	5	-16	2	x	x	x	x	x
Oc1ccc(/C=N/N2CCCCC2)c(O)c1O	52*	x	56*	11	20	-6	-4	8	5	3	1
Cn1c(=O)n(CC(=O)NCC2CCCO2)c(=O)c2c3c(sc21)COC(C)(C)C3 (stereo not given)	22	x	6	-4	-4	15	x	x	x	x	x
CCc1ccc(CNc2ccc(O)cc2)cc1	70*	8	81*	24	77*	-4	14	12	-1	6	5
CCCC(=O)c1cc(F)c(N2CCN(S(=O)(=O)c3ccccc3)CC2)cc1C	12	15	-10	7	-5	7	x	x	x	x	x
Cn1cc(-c2nnc(-c3ccccc3)o2)c2ccccc21	-339	47	-36	68*	47	40	15	12	15	18	6
Cc1ccc(C(=O)Nc2ccc3c(c2)OCO3)cc1S(=O)(=O)N1CCCC1	21	19	-20	-10	-9	19	x	x	x	x	x
O=C(Nc1ccc(Cl)cc1)Nc1ccccc1C(=O)O	-392	x	95*	100*	96*	75*	8	101*	104*	99*	48
COc1cccc(/C=C/c2ccc3cccc(O)c3n2)c1	-60	x	93*	92*	89*	36	92*	95*	102*	90*	66*
O=C(NCc1ccccc1)c1c(F)c(F)c(F)c(F)c1F	16	-11	-1	9	52*	6	-3	0	-5	-1	-3
